Hits are enriched below; roughly 28% of the tested compounds scored in any of these assays.
D1 mod = D1 dopamine receptor (human) allosteric modulation. HEK293 D1, CRE-luciferase, dopamine EC30 potentiation; actives deviate in either direction. B-score at 10 µM. P21728. hit rate 5.9% among 58,000;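 active = luminescence count or its row- and column-corrected plate score outside the 99.7% band of the plate's sample wells, on either side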
CYP2C9 activ = activators of human CYP2C9 | hit rate 1.4% among 96,000 | P11712 | activation factor at 5 µM | recombinant CYP2C9, luciferin-H conversion, luminescence; stronger effect = higher value; factor 1 = untreated enzyme, 0 = blocked;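 active = activation factor of 2 or more for CYP2C9 at a 5 µM dose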;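 note: 0 = sulfaphenazole-blocked wells and 1 = vehicle-only wells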
CYP2C9 inhib = human CYP2C9 inhibition | P11712 | CYP2C9 Supersomes, luciferin-H conversion, luminescence | inhibition, % at 5 µM | hit rate 20% among 96,000;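 active = blocking of liver enzyme CYP2C9 beyond about 50% at 5 µM, limit read from the data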
CYP2C19 act = activators of human cytochrome P450 2C19. P33261. recombinant CYP2C19, luciferin-H EGE luminescence; stronger effect = higher value; 0 = fully inhibited enzyme, 1 = untreated enzyme. activation factor at 5 µM. 96,000 tested, under 10 active;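 active = activation factor of at least 2 at 5 µM in the primary screen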;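 note: 0 = wells with 2.5 mM tranylcypromine and 1 = vehicle-only wells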
Target sequence (P33261 whole entry, looked up): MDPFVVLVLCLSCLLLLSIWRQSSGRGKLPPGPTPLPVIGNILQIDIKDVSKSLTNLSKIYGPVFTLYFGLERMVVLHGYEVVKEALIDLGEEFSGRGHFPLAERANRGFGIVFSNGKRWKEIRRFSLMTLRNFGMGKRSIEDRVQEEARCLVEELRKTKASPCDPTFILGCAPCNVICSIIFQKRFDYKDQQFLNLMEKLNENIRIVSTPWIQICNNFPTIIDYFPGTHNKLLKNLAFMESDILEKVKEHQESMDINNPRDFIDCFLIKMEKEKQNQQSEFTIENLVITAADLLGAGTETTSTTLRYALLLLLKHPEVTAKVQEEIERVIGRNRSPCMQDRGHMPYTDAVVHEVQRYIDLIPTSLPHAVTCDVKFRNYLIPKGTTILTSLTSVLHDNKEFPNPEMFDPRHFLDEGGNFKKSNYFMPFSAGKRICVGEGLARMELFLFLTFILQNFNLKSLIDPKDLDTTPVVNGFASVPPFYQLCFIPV
hDAT+cocaine = modulates human dopamine transporter uptake under cocaine; Q01959; LLC-PK1 hDAT cells, [14C]-dopamine uptake with cocaine IC80; actives deviate in either direction; B-score at 10 µM; hit rate 1.3% among 110,000; AID 449768;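 active = Z score or B-score, a plate-position-corrected score, falls beyond the plate's 99.7% confidence bounds, in either direction; inactive = both scores lie inside the 99.7% bounds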;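 note: scored against the spread of the other compound wells on the same plate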
CYP2C19 inh = human CYP2C19 inhibition; P33261; CYP2C19 Supersomes, luciferin-H EGE luminescence, 30 min; inhibition, % at 5 µM; hit rate 21% among 96,000; AID 778;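 active = CYP2C19 inhibition above a set limit at 5 µM in the primary screen, cut at about 50% in these data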;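 note: plate controls were negative control wells for no effect and 2.5 mM tranylcypromine positive control for full effect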
Active calls of the source: *; nt = no result shown.

SMILES	D1 mod	CYP2C9 activ	CYP2C9 inhib	CYP2C19 act	hDAT+cocaine	CYP2C19 inh
CCOC(=O)Nc1ccc(S(=O)(=O)Nn2cnnc2)cc1	nt	0.7	30	0.9	-0.28	11
Cc1c(C(=O)Nc2ccncc2)sc2nc(-c3ccc(F)cc3)cn12	-5.2*	0.3	74*	0.6	-1.3	45
CCOC(=O)Nc1c(C)n(C)n(-c2ccccc2)c1=O	2	1	4	0.9	-0.86	14
Cc1cc(C)c(S(=O)(=O)N2CCN(c3ccc([N+](=O)[O-])c(NCc4ccco4)c3)CC2)c(C)c1	nt	0.5	53*	0.6	-0.47	37
O=C(COc1ccc2ccccc2c1Br)N1CCOCC1	0.037	nt	nt	nt	-0.02	nt
CCC1=NC(c2ccccc2Cl)N(O)C1(C)C (stereo not given)	-0.5	1.1	-9	1	0.13	-5
CCCn1c(NC(=O)c2ccc(Cl)c(S(=O)(=O)N3CCCC3)c2)nc2ccccc21	0.82	0.2	84*	0.2	1.3	83*
CC1(C)OC(=O)C(=NNc2ccc(Cl)cc2)C(=O)O1	nt	0.8	18	0.9	-1.1	7
CC1Cc2ccccc2N1S(=O)(=O)c1cccc(C(=O)OCC(=O)NC2CCS(=O)(=O)C2)c1 (stereo not given)	0.45	0.4	63*	0.4	0.54	60*
O=S(=O)(c1ccccc1)N1CCN(c2nc3ccccc3s2)CC1	nt	1.1	-8	0.9	-1	12
COc1ccc(Nc2nc(N3CCCC3)c3ccccc3n2)cc1	-6.9*	1	-2	0.9	0.61	13
O=C1NC[C@@H](Cc2cccc3ccccc23)N(CCc2cc(C(F)(F)F)cc(C(F)(F)F)c2)C1=O	nt	nt	nt	nt	0.41	nt
CCc1ccccc1NS(=O)(=O)c1ccc2[nH]cc(C(=O)NCc3ccco3)c(=O)c2c1	0.071	nt	nt	nt	nt	nt
C=CCSc1nc2c(c(=N)n1CC=C)C1CCCC1S2 (stereo not given)	0.57	0.6	36	0.7	0.3	32
N#Cc1cc(-c2ccccc2)nnc1Sc1ccc(Cl)cc1	nt	1	-2	1.1	-0.58	-9
O=c1c2ccccc2sn1-c1cc(S(=O)(=O)N2CCOCC2)ccc1N1CCOCC1	-0.36	0.5	54*	0.3	-0.89	66*
CCOC(=O)C1CCCN(C/C(O)=C(\C#N)c2nc(-c3ccc(Cl)cc3)cs2)C1 (stereo not given)	-0.082	0.4	58*	0.9	0.93	14
CCOC(=O)C1=C(C)N=c2s/c(=C3\C(=O)Nc4ccccc43)c(=O)n2C1c1ccc2c(c1)OCO2 (stereo not given)	-0.023	0.4	59*	0.9	0.73	11
O=C(CN(c1ccccc1)S(=O)(=O)c1ccc(F)cc1)N1CCCCCC1	-0.13	0.9	7	0.9	-0.25	10
CCOC(=O)c1c(C)[nH]c(C(=O)CN2CC(C)OC(C)C2)c1C (stereo not given)	0.63	0.8	17	0.7	1.3	28
CCOC(=O)c1c(C)c(C(=O)NCC2CCCO2)c(C)n1C (stereo not given)	-0.29	1.6	-65	0.9	-0.13	7
CC/C(=N\OC(=O)c1ccc(OC(C)C)cc1)c1ccc(C)cc1	nt	0.4	62*	0.3	nt	73*
CNC(=O)/C(=C\c1ccc([N+](=O)[O-])cc1)NC(C)=O	nt	1	1	1.1	nt	-11
O=C(NCC1CCS(=O)(=O)C1)NCC1CCS(=O)(=O)C1 (stereo not given)	nt	1.1	-14	1	-1.3	2
COc1cc(C2NC(=O)NC(C)=C2C(=O)OCc2ccccc2)ccc1O (stereo not given)	-0.7	0.6	41	0.7	0.85	30
SMILES	D1 mod	CYP2C9 activ	CYP2C9 inhib	CYP2C19 act	hDAT+cocaine	CYP2C19 inh
Cc1cccc(C(=O)Oc2ccccc2-c2nnco2)c1	nt	1.1	-15	1	-0.15	2
Cc1cc(C)c2c(N)c(S(=O)c3ccc(C(C)(C)C)cc3)sc2n1 (stereo not given)	nt	0.5	47	0.4	0.24	61*
CCOC(=O)C1CCCN(CC(=O)Nc2c(C(=O)OC)[nH]c3ccc(C)cc23)C1 (stereo not given)	0.24	0.4	60*	0.6	1.9	43
COc1ccccc1N=c1oc2c(OC)cccc2cc1C(=O)NCc1ccco1	-0.41	0.4	62*	0.3	0.2	66*
CCOC(=O)c1c(C)nn(Cc2cccc(Cl)c2)c1N	1.8	0.1	90*	0.8	0.53	24
Cc1nn(CC(=O)NCc2ccc(OC(C)C)cc2)c(=O)c2cc3occc3n12	nt	1.3	-32	0.9	nt	8
NCCNC(=O)Cc1cccc(NC(=O)Cc2ccc(Nc3ncnc4c3ncn4[C@@H]3O[C@H](CO)[C@@H](O)[C@H]3O)cc2)c1	nt	nt	nt	nt	0.25	nt
COC(=O)C1=C(C)NC2=C(C(=O)CCC2)C1c1cn(Cc2ccc(Br)cc2)nc1-c1ccccc1 (stereo not given)	nt	0.1	86*	0.5	1.4	48
CC1CCc2nc(NC(=O)C3CCCO3)sc2C1 (stereo not given)	-4.6*	1	3	1	-0.66	-5
O=C(CCCC(=O)N(CC(=O)NC1CCCCC1)Cc1ccco1)Nc1ccccn1	-0.82	0.9	10	0.9	0.51	6
CNC(=O)CN(c1ccc(F)cc1)S(=O)(=O)c1cc(C)ccc1OC	nt	0.2	80*	0.2	0.25	82*
COc1ccc(NC(=O)/C(Cl)=C(/Cl)S(=O)(=O)Cc2ccc(C)cc2)cn1	nt	0.5	53*	0.6	-0.61	36
CC(C)OCCCN1CN(S(=O)(=O)c2cccc(Cl)c2)c2nc3ccccc3nc21	nt	0.2	81*	0.5	0.72	54*
O=C(OCC#Cc1c(COC(=O)c2ccccc2)nnn1Cc1ccccc1)c1ccccc1	nt	nt	nt	nt	-0.32	nt
CSc1nc2cc(S(=O)(=O)N3CCOCC3)ccc2s1	2.2	0.4	63*	0	0.87	99*
O=C(CN1CCOCC1)NC1CC2CCC1C2 (stereo not given)	0.063	1.2	-24	1.1	-0.46	-6
CCc1c(C)nc2ncnn2c1N1CCC(C(=O)Nc2ccc(C)cc2)CC1	0.036	0.4	59*	0.7	0.23	29
CCOC(=O)C1CCN(C(=O)COc2ccc(N(C)S(=O)(=O)c3cccs3)cc2)CC1	-1.9	0.1	90*	0.4	0.00081	62*
COc1ccc(F)cc1S(=O)(=O)N1CC(C)CC(C)C1 (stereo not given)	nt	0.8	23	0.4	2.1	65*
Cc1ccc(CSc2nc3c(c(=O)[nH]2)C(c2ccncc2)C2=C(CCCC2=O)N3)cc1 (stereo not given)	-3.6	0.1	95*	0.1	0.23	94*
Cc1cccc(-c2nc(CS(=O)CC(=O)N3CCc4ccccc4C3)c(C)o2)c1 (stereo not given)	-0.053	0.6	42	0.9	1.3	7
COCC(=O)Nc1ccc(S(=O)(=O)NCCc2ccccc2)cc1	-0.49	0.3	69*	0	-0.016	95*
c1ccc(N2CCN(c3ncnc4scc(-c5cccs5)c34)CC2)cc1	-0.28	0	97*	0	0.011	96*
O=C(C1CC1)N1CCc2cc(S(=O)(=O)NC3CCN(Cc4ccccc4)CC3)ccc21	0.34	1	2	0.9	nt	9
